# Laboratory results taken from PubChem BioAssay AID1159580 (chemical genetic matrix, 2015).
# Values joined by “and” are separate entries in the source; they are usually repeats but may differ in a detail not shown here. Equal entries are not always repeated. The campaign covered roughly 5,500 compounds. About 2,000 (36%) were called active. About 18% were inconclusive and are not listed. This is one part of the list. Unmarked numbers belong to inactive results. Cut-off read from the data, not from the text of the source: active = normalized growth mostly below about 0.91 (no sharp cut-off); inconclusive = no clear call, values can overlap the other calls; inactive = mostly above about 0.92.
# Assay: chemical genetic growth profiling, strain panel (AID 1159580);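 note: tested at 20 µM; growth read once vehicle control cultures reached saturation at 30 °C; 1 = growth at the plate median or of vehicle wells; lower values mean less growth of the strain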
# Conditions: S. cerevisiae deletion strains, growth OD
smiles,measurement,setting,value
CN(C)CCC=C1c2ccccc2CCc2ccccc21,normalized growth,"locus YAL013W, strain DEP1, active compounds read low",0.992
same,normalized growth,"locus YAL021C, strain ccr4, active compounds read low",0.896 (active)
same,normalized growth,"locus YAL026C, strain drs2, active compounds read low",0.894 (active)
same,normalized growth,"locus YAL030W, strain snc1, active compounds read low",0.995
same,normalized growth,"locus YAL040C, strain CLN3, active compounds read low",1
same,normalized growth,"locus YBL061C, strain skt5, active compounds read low",0.991
same,normalized growth,"locus YBR009C, strain hhf1, active compounds read low",0.913
same,normalized growth,"locus YBR021W, strain FUR4, active compounds read low",1
same,normalized growth,"locus YBR023C, strain chs3, active compounds read low",0.975
same,normalized growth,"locus YBR171W, strain sec66, active compounds read low",0.969
same,normalized growth,"locus YBR229C, strain ROT2, active compounds read low",1
same,normalized growth,"locus YBR231C, strain swc5, active compounds read low",1
same,normalized growth,"locus YBR279W, strain paf1, active compounds read low",0.958
same,normalized growth,"locus YCL011C, strain gbp2, active compounds read low",0.946
same,normalized growth,"locus YCL016C, strain dcc1, active compounds read low",0.958
same,normalized growth,"locus YCL029C, strain bik1, active compounds read low",1
same,normalized growth,"locus YCL061C, strain MRC1, active compounds read low",0.993
same,normalized growth,"locus YCL069W, strain vba3, active compounds read low",0.987
same,normalized growth,"locus YCR088W, strain abp1, active compounds read low",0.953
same,normalized growth,"locus YDL005C, strain med2, active compounds read low",0.993
same,normalized growth,"locus YDL035C, strain GPR1, active compounds read low",1.02
same,normalized growth,"locus YDL040C, strain nat1, active compounds read low",0.989
same,normalized growth,"locus YDL074C, strain BRE1, active compounds read low",0.999
same,normalized growth,"locus YDL101C, strain DUN1, active compounds read low",1.01
same,normalized growth,"locus YDL134C, strain PPH21, active compounds read low",0.998
same,normalized growth,"locus YDL185W, strain tfp1, active compounds read low",1
same,normalized growth,"locus YDL192W, strain arf1, active compounds read low",0.996
same,normalized growth,"locus YDR001C, strain nth1, active compounds read low",0.963
same,normalized growth,"locus YDR069C, strain doa4, active compounds read low",0.955
same,normalized growth,"locus YDR101C, strain arx1, active compounds read low",0.995
same,normalized growth,"locus YDR137W, strain rgp1, active compounds read low",1.19 [resistant] (active)
same,normalized growth,"locus YDR159W, strain sac3, active compounds read low",0.962
same,normalized growth,"locus YDR162C, strain NBP2, active compounds read low",1.02
same,normalized growth,"locus YDR195W, strain ref2",1.07
same,normalized growth,"locus YDR297W, strain sur2, active compounds read low",0.975
same,normalized growth,"locus YDR318W, strain mcm21, active compounds read low",1
same,normalized growth,"locus YDR334W, strain swr1, active compounds read low",0.98
same,normalized growth,"locus YDR335W, strain msn5, active compounds read low",0.973
same,normalized growth,"locus YDR363W, strain ESC2, active compounds read low",1
same,normalized growth,"locus YDR388W, active compounds read low",1
same,normalized growth,"locus YDR392W, strain spt3, active compounds read low",0.922
same,normalized growth,"locus YDR502C, strain sam2, active compounds read low",0.992
same,normalized growth,"locus YEL003W, strain gim4, active compounds read low",0.978
same,normalized growth,"locus YEL037C, strain rad23, active compounds read low",0.984
same,normalized growth,"locus YEL061C, strain CIN8 (second series), active compounds read low",0.988
same,normalized growth,"locus YEL061C, strain CIN8, active compounds read low",1.01
same,normalized growth,"locus YER002W, strain NOP16, active compounds read low",1.01
same,normalized growth,"locus YER015W, strain faa2, active compounds read low",0.913 (active)
same,normalized growth,"locus YER016W, strain bim1, active compounds read low",0.951
same,normalized growth,"locus YER110C, active compounds read low",1
same,normalized growth,"locus YER111C, strain swi4, active compounds read low",0.97
same,normalized growth,"locus YER155C, strain BEM2 (second series), active compounds read low",1
same,normalized growth,"locus YER155C, strain BEM2, active compounds read low",1
same,normalized growth,"locus YER167W, strain BCK2, active compounds read low",1.01
same,normalized growth,"locus YFR010W, strain ubp6, active compounds read low",0.94
same,normalized growth,"locus YGL078C, strain dbp3, active compounds read low",0.986
same,normalized growth,"locus YGL086W, strain mad1, active compounds read low",1
same,normalized growth,"locus YGL167C, strain pmr1, active compounds read low",0.995
same,normalized growth,"locus YGL173C, strain kem1, active compounds read low",0.966
same,normalized growth,"locus YGL227W, strain vid30, active compounds read low",0.994
same,normalized growth,"locus YGL240W, strain doc1, active compounds read low",0.999
same,normalized growth,"locus YGL248W, strain PDE1, active compounds read low",1.01
same,normalized growth,"locus YGL253W, strain hxk2, active compounds read low",0.953
same,normalized growth,"locus YGR078C, strain PAC10, active compounds read low",1
same,normalized growth,"locus YGR135W, strain pre9, active compounds read low",0.994
same,normalized growth,"locus YGR229C, strain SMI1, active compounds read low",0.975
same,normalized growth,"locus YGR252W, strain gcn5, active compounds read low",0.944
same,normalized growth,"locus YHR013C, strain ard1, active compounds read low",0.875
same,normalized growth,"locus YHR027C, strain rpn1, active compounds read low",0.864 (active)
same,normalized growth,"locus YHR030C, strain SLT2, active compounds read low",1.01 and 1.08
same,normalized growth,"locus YHR079C, strain IRE1 (second series), active compounds read low",0.994
same,normalized growth,"locus YHR079C, strain IRE1, active compounds read low",1.05
same,normalized growth,"locus YHR094C, strain hxt1, active compounds read low",0.992
same,normalized growth,"locus YHR129C, strain ARP1, active compounds read low",1.01
same,normalized growth,"locus YHR142W, strain chs7, active compounds read low",0.919
same,normalized growth,"locus YHR200W, strain rpn10, active compounds read low",0.995
same,normalized growth,"locus YIL066C, strain RNR3, active compounds read low",1.02
same,normalized growth,"locus YIL073C, strain SPO22, active compounds read low",1.05
same,normalized growth,"locus YIL125W, strain kgd1, active compounds read low",0.997
same,normalized growth,"locus YIR030C, strain dcg1, active compounds read low",0.992
same,normalized growth,"locus YJL092W, strain hpr5, active compounds read low",0.979
same,normalized growth,"locus YJL095W, strain BCK1 (second series), active compounds read low",0.978
same,normalized growth,"locus YJL095W, strain BCK1, active compounds read low",1.01 and 1.05
same,normalized growth,"locus YJL115W, strain asf1, active compounds read low",0.974
same,normalized growth,"locus YJL129C, strain trk1, active compounds read low",1.01
same,normalized growth,"locus YJL134W, strain LCB3, active compounds read low",1.01
same,normalized growth,"locus YJL154C, strain vps35, active compounds read low",0.975
same,normalized growth,"locus YJL164C, strain tpk1, active compounds read low",0.974
same,normalized growth,"locus YJL166W, strain qcr8, active compounds read low",0.988
same,normalized growth,"locus YJL168C, strain set2, active compounds read low",1.01
same,normalized growth,"locus YJL187C, strain SWE1 (second series), active compounds read low",1.01
same,normalized growth,"locus YJL187C, strain SWE1, active compounds read low",0.985
same,normalized growth,"locus YJR043C, strain POL32, active compounds read low",1.01
